Our source for the composite z-score and z-score values is PubChem BioAssay.

The test system of assay [1] is Plasmodium falciparum Sir2 (PF13_0152, Sir2A). As to the kind of experiment: Plasmodium falciparum Sir2A binding compounds – biochemical, small-molecule microarray, 635 nm fluorescence, primary screen (AID 1098).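 Further: score merges spot fluorescence intensity with its signal-to-noise ratio.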 Conditions: fluorescence 635 nm, higher = more signal.
A short description of assay [2]: probe aDKK1 binding to arrayed compounds – biochemical, biotinylated probe, 635/667 nm fluorescence, primary screen (AID 1099).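 Further: score merges 667nm spot fluorescence with signal to noise across triplicate slides.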 Conditions: small-molecule microarray, higher = more signal.
Assay [3] can be described thus: probe aCHRDL2 binding to arrayed compounds – biochemical, biotinylated probe, 635/667 nm fluorescence, primary screen (AID 1100). The conditions noted are these: small-molecule microarray, higher = more signal.
Assay [4] in a line: change in splice reporter luminescence, either direction, cell-based, HEK293, spliceosome inhibition project, primary screen (AID 1101).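 Further: HEK293 cells carrying a splicing-competent luciferase reporter gene; test concentration not given here.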 Conditions: HEK293 splicing luciferase reporter, 24 h, higher = more signal, called active from +8 up or from −8 down. Background: In a reporter assay the amount or activity of a reporter protein is the signal.
Assay [5] has as its target Fibroblast growth factor 10 (Homo sapiens) (UniProt O15520). As to the kind of experiment: compounds binding fibroblast growth factor 10 – biochemical, small-molecule microarray, 635 nm fluorescence, primary screen (AID 1102). The conditions noted are these: FGF10 binding, fluorescence 635 nm, higher = more signal.
Assay [6] deals with glycogen synthase kinase-3 (GSK3A per assay name; protocol says GSK3B). Kind of assay: compounds binding glycogen synthase kinase-3 – biochemical, small-molecule microarray, 635 nm fluorescence, GSK3A, primary screen (AID 1103). Further: the record names both GSK3A and GSK3B. The conditions noted are these: fluorescence 635 nm, higher = more signal.
In assay [7] the target is Epidermal growth factor receptor (Homo sapiens) (UniProt P00533). Kind of assay: compounds binding epidermal growth factor receptor – biochemical, small-molecule microarray, 635 nm fluorescence, primary screen (AID 1104).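 Further: score merges 667 nm emission intensity with spot signal to noise over triplicate slides.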 Conditions: EGFR binding, higher = more signal.
Epidermal growth factor receptor (Homo sapiens), sequence (P00533 whole entry, looked up): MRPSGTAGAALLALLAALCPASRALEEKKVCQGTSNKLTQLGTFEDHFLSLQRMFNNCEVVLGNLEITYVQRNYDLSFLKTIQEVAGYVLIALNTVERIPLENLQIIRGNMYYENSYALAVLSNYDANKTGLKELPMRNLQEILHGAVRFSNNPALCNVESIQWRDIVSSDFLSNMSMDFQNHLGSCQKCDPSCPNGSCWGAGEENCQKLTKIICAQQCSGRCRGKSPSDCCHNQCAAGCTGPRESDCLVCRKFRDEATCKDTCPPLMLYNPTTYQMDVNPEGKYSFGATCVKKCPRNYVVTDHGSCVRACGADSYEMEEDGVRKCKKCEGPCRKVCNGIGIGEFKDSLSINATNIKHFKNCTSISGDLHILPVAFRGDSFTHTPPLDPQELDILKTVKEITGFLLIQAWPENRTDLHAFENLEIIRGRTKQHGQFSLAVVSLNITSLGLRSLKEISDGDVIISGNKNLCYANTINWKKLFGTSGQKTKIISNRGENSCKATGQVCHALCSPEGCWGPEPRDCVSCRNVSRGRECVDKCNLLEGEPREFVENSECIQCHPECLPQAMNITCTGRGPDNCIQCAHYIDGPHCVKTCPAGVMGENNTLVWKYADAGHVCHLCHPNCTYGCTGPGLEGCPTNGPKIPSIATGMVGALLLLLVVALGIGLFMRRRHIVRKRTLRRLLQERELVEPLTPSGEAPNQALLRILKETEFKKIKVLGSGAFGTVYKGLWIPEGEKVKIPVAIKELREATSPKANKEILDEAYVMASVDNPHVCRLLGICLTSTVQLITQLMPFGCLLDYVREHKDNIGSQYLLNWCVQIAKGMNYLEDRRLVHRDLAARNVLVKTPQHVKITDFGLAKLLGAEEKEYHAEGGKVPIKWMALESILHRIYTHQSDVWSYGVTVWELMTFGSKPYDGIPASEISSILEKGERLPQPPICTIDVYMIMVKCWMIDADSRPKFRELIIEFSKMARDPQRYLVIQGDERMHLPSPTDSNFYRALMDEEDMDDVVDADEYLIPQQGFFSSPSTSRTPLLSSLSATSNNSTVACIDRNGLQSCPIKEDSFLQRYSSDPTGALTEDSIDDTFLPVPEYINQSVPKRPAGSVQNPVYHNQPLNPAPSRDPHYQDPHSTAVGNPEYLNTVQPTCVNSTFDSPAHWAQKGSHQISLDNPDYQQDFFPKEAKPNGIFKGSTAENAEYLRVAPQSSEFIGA
For assay [8], the target named is Follistatin-related protein 3 (Homo sapiens) (UniProt O95633). Kind of assay: compounds binding follistatin-related protein 3 – biochemical, small-molecule microarray, 635 nm fluorescence, primary screen (AID 1105).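 Further: score merges emission near 667 nm and signal to noise per printed spot across three slides.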 The conditions noted are these: FSTL3 binding, higher = more signal.
Follistatin-related protein 3 (Homo sapiens), sequence (O95633 whole entry, looked up): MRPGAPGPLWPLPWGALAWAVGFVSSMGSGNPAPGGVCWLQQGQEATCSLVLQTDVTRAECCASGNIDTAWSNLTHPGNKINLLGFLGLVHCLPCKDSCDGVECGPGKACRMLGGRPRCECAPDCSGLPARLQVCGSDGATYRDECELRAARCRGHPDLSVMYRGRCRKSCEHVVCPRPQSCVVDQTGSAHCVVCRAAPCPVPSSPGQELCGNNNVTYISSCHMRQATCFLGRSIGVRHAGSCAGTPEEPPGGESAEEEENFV
Assay [9] concerns the target Dickkopf-related protein 1 (Homo sapiens) (UniProt O94907). As to the kind of experiment: small molecules binding DKK1 protein – biochemical, small-molecule microarray, 635 nm fluorescence scan, primary screen (AID 1106).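 Further: score merges emission near 667 nm with signal to noise over three replicate slides.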 The conditions noted are these: higher = more signal.
Assay [10] deals with Inhibin beta A chain (activin A). Kind of assay: small molecules binding activin A – biochemical, small-molecule microarray, 635 nm fluorescence scan, primary screen (AID 1107).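 Further: mouse activin A protein probed at 4.33 µg/mL on printed slides; score merges bound-protein fluorescence near 667 nm with spot signal-to-noise.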 The conditions noted are these: INHBA, higher = more signal.
Assay [11] deals with Human papillomavirus type 1a protein E7 (residues 44-93). Kind of assay: small molecules binding HPV E7 44-93 – biochemical, small-molecule microarray, residues 44-93, 635 nm fluorescence, primary screen (AID 1108).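 Further: E7 fragment applied at 1 µg/mL in TBST for 1 h at 4 C; score combines spot fluorescence with its signal to noise ratio.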 Conditions: fluorescence 635 nm, higher = more signal.
A short description of assay [12]: hepatitis C replication reporter changes, two-sided – Huh7 cells, luciferase reporter, HCV replication inhibitor project, primary screen (AID 1109).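 Further: huh7 hepatoma cells harbouring a luciferase neomycin HCV replicon reporter; luciferase luminescence as measure of HCV replicon replication; test concentration not given here.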 Conditions: Huh7 HCV replicon luciferase reporter, 48 h; higher = more signal.
Assay [13] concerns the target Left-right determination factor 2 (Homo sapiens) (UniProt O00292). As to the kind of experiment: small molecules binding LEFTY2 protein – biochemical, small-molecule microarray, 635 nm fluorescence scan, primary screen (AID 1110). The conditions noted are these: higher = more signal.
The target in assay [14] is Calmodulin-1 (Homo sapiens) (UniProt P0DP23). Kind of assay: small molecules binding calmodulin-1 with EGTA – biochemical, small-molecule microarray, Cy5-labelled CALM1, profiling panel (AID 1111).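 Further: labelled calmodulin applied in Tris saline Tween buffer holding calcium plus EGTA and DTT.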 The conditions noted are these: Cy5-CALM1 binding fluorescence, higher = more signal.
Assay [15] has the same target. Kind of assay: small molecules binding Ca-loaded calmodulin-1 – biochemical, small-molecule microarray, Cy5-labelled CALM1, plus calcium, artefact control for SMM control-protein annotation, profiling panel (AID 1112).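 Further: score merges spot fluorescence with signal to noise from triplicate slides.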 Conditions: Cy5-CALM1 binding fluorescence, higher = more signal.
Assay [16] in a line: probe aWnt5a binding to arrayed compounds – biochemical, biotinylated probe, 635/667 nm fluorescence, primary screen (AID 1113).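 Further: score merges 667 nm fluorescence intensity with signal-to-noise per printed feature.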 Conditions: small-molecule microarray, higher = more signal.
A short description of assay [17]: probe aShh binding to arrayed compounds – biochemical, biotinylated probe, 635/667 nm fluorescence, primary screen (AID 1114).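 Further: probe is biotin-labelled aShh protein from a stem cell growth factor screen; measures binding of labelled protein to compounds printed on the slide; score merges feature fluorescence at 667 nm with signal-to-noise.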 Conditions: small-molecule microarray, higher = more signal.
The nature of assay [18]: probe aNog binding to arrayed compounds – biochemical, biotinylated probe, 635/667 nm fluorescence, primary screen (AID 1115).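 Further: probe is biotinylated aNog protein used at 0.15 µg/mL for 1 h at 4 C; z-score combines 667 nm fluorescence of each spot with its signal to noise.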 The conditions noted are these: small-molecule microarray, higher = more signal.
In assay [19] the target is Torsin-1A-interacting protein 1 (Homo sapiens) (UniProt Q5JTV8). Kind of assay: compound microarray binding of lysate hLAP1 – cell lysate, small-molecule microarray, COS7 lysate, 635/667 nm fluorescence, primary screen (AID 1116). Conditions: 635 nm fluorescence, higher = more signal.
Torsin-1A-interacting protein 1 (Homo sapiens), sequence (Q5JTV8 whole entry, looked up): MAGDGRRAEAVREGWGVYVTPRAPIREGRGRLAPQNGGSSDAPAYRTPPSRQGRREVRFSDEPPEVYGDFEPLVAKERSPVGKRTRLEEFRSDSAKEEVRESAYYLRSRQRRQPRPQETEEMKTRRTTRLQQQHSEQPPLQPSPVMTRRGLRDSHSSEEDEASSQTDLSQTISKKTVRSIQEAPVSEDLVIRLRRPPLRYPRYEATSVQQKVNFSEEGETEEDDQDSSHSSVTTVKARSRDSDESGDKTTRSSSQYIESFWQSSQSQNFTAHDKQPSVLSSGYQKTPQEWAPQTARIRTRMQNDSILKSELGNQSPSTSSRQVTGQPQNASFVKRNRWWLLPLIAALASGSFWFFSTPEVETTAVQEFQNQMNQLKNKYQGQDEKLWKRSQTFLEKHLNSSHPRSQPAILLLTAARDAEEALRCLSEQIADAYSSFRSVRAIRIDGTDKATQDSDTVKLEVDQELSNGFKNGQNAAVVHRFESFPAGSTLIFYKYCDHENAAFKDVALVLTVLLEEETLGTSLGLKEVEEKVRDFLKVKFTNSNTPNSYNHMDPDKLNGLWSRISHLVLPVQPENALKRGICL
Assay [20] has as its target Alpha-bungarotoxin (Bungarus multicinctus) (UniProt P60615). Kind of assay: compounds binding labelled alpha-BTX control protein – biochemical, small-molecule microarray, Alexa647 label, 635/667 nm fluorescence, artefact control for SMM control protein annotation, profiling panel (AID 1117). The conditions noted are these: alpha-BTX-A647 binding fluorescence, higher = more signal.

Calls of active or inactive are those of the source.

Alpha-bungarotoxin (Bungarus multicinctus), sequence (P60615 whole entry, looked up): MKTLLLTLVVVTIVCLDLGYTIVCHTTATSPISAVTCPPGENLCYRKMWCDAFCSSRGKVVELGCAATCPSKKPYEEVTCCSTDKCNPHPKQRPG
Fibroblast growth factor 10 (Homo sapiens), sequence (O15520 whole entry, looked up): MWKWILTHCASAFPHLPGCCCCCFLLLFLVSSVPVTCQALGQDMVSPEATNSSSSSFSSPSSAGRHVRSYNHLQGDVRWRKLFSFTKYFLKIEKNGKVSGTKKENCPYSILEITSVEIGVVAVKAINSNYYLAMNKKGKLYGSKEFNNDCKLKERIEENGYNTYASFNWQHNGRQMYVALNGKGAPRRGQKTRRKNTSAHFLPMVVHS
Dickkopf-related protein 1 (Homo sapiens), sequence (O94907 whole entry, looked up): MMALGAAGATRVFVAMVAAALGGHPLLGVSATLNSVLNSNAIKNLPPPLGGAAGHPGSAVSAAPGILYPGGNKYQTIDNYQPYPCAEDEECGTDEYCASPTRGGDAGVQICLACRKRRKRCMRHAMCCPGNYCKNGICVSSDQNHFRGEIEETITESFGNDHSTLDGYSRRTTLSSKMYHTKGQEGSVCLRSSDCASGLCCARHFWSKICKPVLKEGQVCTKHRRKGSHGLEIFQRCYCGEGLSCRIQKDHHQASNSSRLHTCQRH
Left-right determination factor 2 (Homo sapiens), sequence (O00292 whole entry, looked up): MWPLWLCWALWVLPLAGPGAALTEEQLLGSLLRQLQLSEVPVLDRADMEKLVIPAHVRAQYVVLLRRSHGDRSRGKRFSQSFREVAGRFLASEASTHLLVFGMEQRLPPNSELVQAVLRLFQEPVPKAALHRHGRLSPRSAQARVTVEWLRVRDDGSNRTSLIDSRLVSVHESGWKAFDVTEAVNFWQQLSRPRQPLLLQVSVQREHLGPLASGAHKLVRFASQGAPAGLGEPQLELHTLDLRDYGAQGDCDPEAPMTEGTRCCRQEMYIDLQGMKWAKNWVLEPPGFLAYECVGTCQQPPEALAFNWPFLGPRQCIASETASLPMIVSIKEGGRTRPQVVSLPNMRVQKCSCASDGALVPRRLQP

With `COc1ccc([Si](C)(C)[C@@H]2[C@@H](CCn3cc([C@H](O)c4ccccc4)nn3)O[C@]3(C(=O)N(C)c4ccccc43)[C@H]2C)cc1`, the composite z-score in [1] is 0.839; in [2] it was -0.202; in [3], 0.28; in assay [5], 0.0782; in [6], 0.11; in [7], 0.0033. In addition, the composite z-score was -0.291 in [8]; 0.0052 in [9]; 0.283 in assay [10]; -0.0859 in assay [11]; 0.0661 in [13]; -0.069 in assay [14]. Also, the composite z-score is -0.288 in [15]; -0.197 in assay [16]; -0.0769 in assay [17]; -0.223 in [18]; -0.173 in [19]; 0.0489 in assay [20]. The z-score in assay [4] was 0.0848 (inactive); in [12] it was -2.32.

Turning to `O[C@@H](Cc1ccccc1)[C@@H](/C=C/c1ccccc1)NCc1ccccc1Br`, the composite z-score in assay [1] is -1.01; in [2], 0.151; in assay [3] it was 1.16; in assay [5] it was -1.98; in assay [6], -1.45; in assay [7] it was -1.37. Further, the composite z-score is -2.06 in assay [8]; -1.42 in assay [9]; 0.52 in assay [10]; -1.16 in [11]; -1.56 in assay [13]; -0.793 in [14]. Moreover, the composite z-score in assay [15] is -0.43; in assay [16], -0.109; in assay [17] it was -0.17; in assay [18], -0.445; in assay [19], -0.962; in assay [20], -0.869. For the same compound, the figures for the z-score in assay [4] and in assay [12] were 0.761 (inactive) and -1.38, respectively.

Take `O=C(NCCN1CCOCC1)[C@@H]1c2ccccc2C(=O)N(Cc2cc(F)cc(C(F)(F)F)c2)[C@H]1c1ccc(CO)cc1`: the composite z-score in assay [1] was 1.07; in assay [2], -0.469; in [3], 0.776; in assay [5] it was 0.07; in [6], -0.202; in assay [7], -0.651. In addition, the composite z-score was -0.217 in assay [8]; -1.14 in [9]; -0.333 in [10]; 1.44 in [11]; -1.61 in assay [13]; -0.346 in assay [14]. The composite z-score in assay [15] was 0.0296; in [16], -0.124; in assay [17], -0.214; in assay [18], -0.0949; in [19], 0.812; in [20], -0.444. For the same compound, the results for the z-score in assay [4] and in assay [12] were 0.284 (inactive) and -1.33, respectively.

Consider `COC(=O)[C@@]1(Cc2ccc(F)cc2)[C@H]2c3cc(C(=O)N4CCCC4)n(CCc4ccc(OC)c(Br)c4)c3C[C@H]2CN1C(=O)c1ccccc1`, for which the composite z-score is 0.972 in assay [1]; 1.55 in assay [2]; 1.52 in assay [3]; 0.68 in assay [5]; 1.33 in assay [6]; -0.0295 in [7]. Moreover, the composite z-score was 1.22 in [8]; -0.813 in assay [9]; 0.475 in assay [10]; 0.543 in assay [11]; 0.179 in assay [13]; 2.7 in assay [14]. Moreover, the composite z-score turned out to be 1.29 in assay [15]; 0.155 in assay [16]; 0.627 in assay [17]; 1.11 in assay [18]; 2.7 in assay [19]; 2.38 in assay [20]. In addition, the figures for the z-score in assay [4] and in [12] were -2.23 (inactive) and -2.69, respectively.

With `COCCOC(=O)N1C(=O)[C@@]2(c3cc(C#CCC(C(=O)OC)C(=O)OC)ccc31)[C@H](c1ccc(OCCO)cc1)N1[C@H](c3ccccc3)[C@H](c3ccccc3)OC(=O)[C@H]1[C@@H]2C(=O)NC[C@H](O)c1ccccc1`, the composite z-score in assay [1] is 1.52; in assay [2], -0.405; in assay [3] it was -0.189; in assay [5], 1.5; in assay [6], 1.3; in [7], 0.586. In addition, the composite z-score in assay [8] was found to be 1.29; in assay [9], 0.356; in [10], 0.094; in assay [11] it was 0.958; in [13], 0.59; in assay [14], 1.09. The composite z-score in assay [15] was -0.518; in assay [16], -0.17; in assay [17] it was -0.291; in assay [18], -0.202; in assay [19] it was 0.402; in assay [20] it was 1.18. The z-score in assay [4] was 0.0782 (inactive); in assay [12], -1.71.
